# Test results as given in PubChem BioAssay (NCI).
# Compounds without any hit were thinned out: in the full panel of roughly 83,000, 20% have a hit.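 Cell lines were cultured in 96-well plates, exposed to a single compound concentration, and assessed for percent growth 48 hours later.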 Unmarked numbers belong to inactive results. The source made the active and inactive calls. Rule for the calls: active = growth percent below 10; inactive = the rest.
# Tested on: HL-60(TB) leukemia
# Assay: NCI-60 one-dose screen, 48 h (100 = growth as untreated, 0 = no growth, -100 = all killed)
# Conditions: 10 µM unless noted
row,Structure (SMILES),growth
1,C=C1C(=O)O[C@H]2[C@H]1CC/C(CNC(=O)/C=C/c1ccccc1F)=C\CC[C@@]1(C)O[C@@H]21,-31.9% (active)
2,Nc1nonc1-n1nncc1-c1cccnc1,134%
3,COc1ccc2c(O)c(/C=C3\N=Nc4ncccc43)oc2c1C[C@@H]1CCNC[C@H]1F,-23.3% (active)
4,CNc1ccccc1C(N)=O,114%
5,O=C(O)CCNS(=O)(=O)c1ccc(-c2ccccc2)cc1,188%
6,CCn1cc(C(=O)O)c(=O)c2cc(F)c(N3CCN(S(=O)(=O)c4ccc(Cl)cc4Cl)CC3)cc21,-51.7% (active)
7,COc1cc(NCCCN=C(N)NC(N)=NC(C)C)c2ncccc2c1,85.7%
8,COc1cc2oc(-c3cccc(C(=O)Nc4ccc(C#N)cc4)c3)cc(=O)c2c(O)c1OC,136%
9,O=C(Nc1ccc(F)c(Cl)c1)c1n[nH]c(=O)c2ccccc12,86.2%
10,N=C(N)c1ccc(-c2ccc(-c3ccccc3)o2)cc1,-62% (active)
11,CCOC(=O)c1cnn(CC(O)c2ccc(F)cc2)c1NC(=O)Nc1ccccc1F (stereo unspecified),102%
12,COc1cc(C2CC(=O)Nc3c2cnn3C)cc(OC)c1OC (stereo unspecified),97.6%
13,COc1cccc(C(c2cc3c(cc2O)OCO3)N2CCOCC2)c1OC (stereo unspecified),97.1%
14,Cc1csc2ccc(Cl)cc12,110%
15,O=C1CN(CO)C(=O)CN1CO,107%
16,O=C(CCCCN1CCOCC1)Nc1ccc(Cn2nnc3c2C(=O)c2nnn(Cc4ccc(NC(=O)CCCCN5CCOCC5)cc4)c2C3=O)cc1,-28.4% (active)
